Measured values taken from PubChem BioAssay (NCI).
Where “and” joins values, the source holds several entries; their conditions need not be identical. Identical values can stand only once. About 83,000 compounds went through this panel and 20% of them were active in at least one assay; those are over-represented in the sample as a whole.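 For each line, cells grew in 96-well plates with the test compound present at a single concentration for 48 hours.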 Calls of active or inactive are those of the source. *1 amine or outer side, *2 acyl side, *3 side chain or, on linkers, in order; H or OH if unused. Where a SMILES comes first, the peptide text is derived from it. Bridges are numbered along the chain shown (N, C = ends). Roman numbers before positions name the chains, in order. [ ]: non-standard residue; d: D form. Actinocin(1to9) = Cc1c2oc3c(C)ccc(C(=O)[*:2])c3nc-2c(C(=O)[*:1])c(N)c1=O; NMeV = CN[CH](C(=O)O)C(C)C; Sar = CNCC(=O)O

The compounds below were run on MCF7 breast (assay: NCI-60 one-dose screen, 48 h (100 = growth as untreated, 0 = no growth, -100 = all killed)). Conditions: 10 µM.
Protocol: Growth inhibition of the MCF7 human tumor cell line is measured as a screen for anti-cancer activity. Cells are grown in 96 well plates and exposed to the test compound for 48 hours. Compounds are tested at a single concentration, which is 10^-5 M for most compounds. The reported endpoint is percent growth (GI% or GIPRCNT), where numbers from 0 - 100% represent growth inhibition, and numbers from -100% - 0 represent cell death. For example, a value of 40 represents 60% growth inhibition. A value of 0 means no net growth occurred over the course of the experiment. A value of -40 indicates 40% of cells at the beginning of the experiment died by the end of the experiment. A value of -100 means all cells are dead at the end of the experiment.
NCI-60 Human Tumor Cell Lines Screen was performed using the standard one-dose NCI protocol, which is described in more detail at https://dtp.cancer.gov/discovery_development/nci-60/default.htm.
Compounds with GIPRCNT values below 10 were considered active. Activity score was based on GIPRCNT using the following formula: […]
Score is 0 for GIPRCNT values of 100 or above, 50 for GIPRCNT values of 0, and 100 for GIPRCNT values of -100.

Row | Compound | growth
1 | CC(C)=CCCC(C)C1=C(O)C(=O)C(C)=CC1=O (stereo not given) | 66.9% (inactive)

Same assay, conditions: 10 µM unless noted

Row | Compound | growth
2 | O=[N+]([O-])c1ccc2c(c1)Cc1ccccc1-2 | 94.8% (inactive)
3 | O=C1c2ccccc2Cc2cccc(Cl)c21 | 96.1% (inactive)
4 | O=C(c1ccccc1)C(O)C(Br)(CBr)c1ccccc1 (stereo not given) | 81.5% (inactive)
5 | Oc1ccc2c(c1)CCc1ccccc1-2 | 103% (inactive)
6 | COc1ccc(C(Cn2ccnc2)Sc2ccc(Cl)c(Cl)c2)cc1 (stereo not given) | 79.6% (inactive)
7 | O=C(O)c1ccc2c(c1)C(=O)c1ccccc1C2=O | 97.7% (inactive)
8 | COc1ccc2nc3cc(Cl)ccc3c(NCCCCCN3CCCCC3)c2c1 | -33.5% (active)
9 | CCOC(=O)C1(C)CCCC1N (stereo not given) | 104% (inactive)
10 | CC1(O)CCCCCC1 | 96.8% (inactive)
11 | Cc1cc(C)c([I+]c2c(C)cc(C)cc2C)c(C)c1 | -53.7% (active)
12 | S=C1SCN(Cc2cccs2)CN1Cc1cccs1 | 43.9% (inactive)
13 | CCC(C)C1NC(=O)C(NC(=O)c2c3nc4c(C(=O)NC5C(=O)NC(C(C)CC)C(=O)N6CCCC6C(=O)N(C)CC(=O)N(C)C(C(C)C)C(=O)OC5C)ccc(C)c4oc-3c(C)c(=O)c2N)C(C)OC(=O)C(C(C)C)N(C)C(=O)CN(C)C(=O)C2CCCN2C1=O (stereo not given) (I: TIP[Sar][NMeV] / II: TIP[Sar][NMeV]; ester I:1-I:C, II:1-II:C; linker I:N-II:N via Actinocin(1to9); configuration not given here) | -26.2% (active)
14 | CCCCCCCCCCCC[n+]1ccccc1 (tested in a mixture with another compound) | 2.79% (active)
15 | S=C=Nc1ccc(N2CCOCC2)cc1 | 79.3% (inactive)
16 | CC1=C(C2=C(C)C(=O)C(=O)c3cc(C)ccc32)c2ccc(C)cc2C(=O)C1=O | -55.4% [100 µM] (active) and -100% [100 µM] (active)
17 | O=C(c1ccccc1)C(Br)C(Br)c1ccccc1 (stereo not given) | 31.3% (inactive)
18 | CCN(CC)CC(O)c1cc(-c2ccc(Cl)cc2)nc2cc(Cl)ccc12 (stereo not given) | -28.4% (active)
19 | Cc1cc2cccnc2c2ncccc12 | 3.96% (active)
20 | N#C/C(=N\Nc1ccc(Cl)cc1)C(=O)C1CC1 | 51.7% (inactive)

Row | Compound | growth
21 | O=[N+]([O-])c1ccc(C2N(Cc3ccc(Cl)cc3)CCN2Cc2ccc(Cl)cc2)cc1 | 87.3% (inactive)
22 | CCCN(CCC)C(=O)c1ccc(C)cc1 | 92.1% (inactive)
23 | CCOc1ccc(C(C[N+](=O)[O-])Sc2ccccc2N)cc1 (stereo not given) | 0.363% (active)
24 | COc1ccc2c(c1OC)OCC(CN(C)C)C2=O (stereo not given) | 75% (inactive)
25 | CC(C)(C)c1ccc(O)c(Br)c1 | 95.3% (inactive)
26 | O=C1C(=O)c2cccnc2-c2ncccc21 | -55.4% (active)
27 | COc1cc2c(c(OC)c1OC)-c1ccc(NCc3ccccc3)c(=O)cc1[C@@H](NC(C)=O)CC2 | 7.93% (active)
28 | Cc1cc(Br)c2nsnc2c1[N+](=O)[O-] | 10.1% (inactive)
29 | C=C(CO)C(=O)OC1CC(=C)C2CC(O)C(C)C2C2OC(=O)C(=C)C12 (stereo not given) | 73.2% [100 µM] (inactive) and -86.7% [100 µM] (active)
30 | OC(c1cc(-c2ccc(C(F)(F)F)cc2)nc(C(F)(F)F)c1)C1CCCCN1 (stereo not given) | -88% (active) and -86.5% (active) and -59.3% (active)
31 | O=C(/C(Cl)=N/O)c1ccc(-c2ccccc2)cc1 | 89.5% (inactive)
32 | CC12CCC(O)CC1=CCC1C2CCC2(C)C3=NN=CC3CC12 (stereo not given) | 107% (inactive)
33 | Cc1ccc(NC2=CC(=O)C(=O)c3ccccc32)cc1 | -57.4% (active)
34 | O=[n+]1c2ccccc2n([O-])c2cc(Cl)ccc21 | 28.2% (inactive)
35 | COc1ccc(Nc2nc3ccc(C(F)(F)F)cc3nc2C(=O)O)cc1 | -31.5% [100 µM] (active) and -100% [100 µM] (active)
36 | O=[N+]([O-])CC(O)c1ccccc1 (stereo not given) | 81.1% (inactive)
37 | CC[n+]1ccc(Nc2ccc(NC(=O)c3ccc(Nc4cc[n+](CC)c5ccc([N+](=O)[O-])cc45)cc3)cc2)cc1 | 36.7% (inactive)
38 | CCCCCCCCCCCC(=O)OC(C)C(=O)NCCCC (stereo not given) | 94.7% (inactive)
39 | O=S(=O)(O)c1cnccn1 | 98% (inactive)

Same assay, conditions: 100 µM

Row | Compound | growth
40 | CC(C)=CCCC(C)C1=C(O)C(=O)C(C)=CC1=O (stereo not given) | -52.3% (active) and -33.3% (active)
